The panel holds about 83,000 compounds, 20% with a hit somewhere; the sample as a whole holds those more often.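 48-hour exposure, single concentration, 96-well plates; percent growth endpoint where 0 means no net growth. Active: below 10.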 Unmarked numbers belong to inactive results. Activity calls are given as the source filed them.

Some test systems named below: HCT-15 colon; HT29 colon; SNB-75 CNS; SNB-19 CNS; U251 CNS; PC-3 prostate; SK-MEL-5 melanoma; UACC-62 melanoma; LOX IMVI melanoma; SK-MEL-28 melanoma; SK-MEL-2 melanoma; EKVX NSCLC; SN12C renal; UO-31 renal; TK-10 renal; ACHN renal; CAKI-1 renal; A498 renal; CCRF-CEM leukemia; MOLT-4 leukemia.
Holding throughout (assay): NCI-60 one-dose screen, 48 h (100 = growth as untreated, 0 = no growth, -100 = all killed)
What all share (settings): 10 µM unless noted

In the case of `O=C(Oc1ccc(CO[N+](=O)[O-])cc1)c1ccccc1`, the growth is -83% (active) in the test with HCT-15 colon; -60% (active) in the test with HT29 colon; -97.9% (active) in the test with SNB-75 CNS; -78.8% (active) with SNB-19 CNS; -91.2% (active) in the test on U251 CNS; -91.7% (active) in the test with PC-3 prostate. In addition, the growth was -96.1% (active) in the test with SK-MEL-5 melanoma; -76.3% (active) in the test on UACC-62 melanoma; -87.4% (active) in the test with LOX IMVI melanoma; -71.9% (active) in the test with SK-MEL-28 melanoma; -72.3% (active) in the test on SK-MEL-2 melanoma; -99.9% (active) in the test with EKVX NSCLC. Further, the growth with SN12C renal was -87.6% (active); with UO-31 renal it was -90.4% (active); with TK-10 renal, -96.9% (active); with ACHN renal, -84.7% (active); in the test on CAKI-1 renal, -97% (active); in the test on A498 renal, -71.5% (active). Further, the growth in the test with CCRF-CEM leukemia was -47.4% (active); with MOLT-4 leukemia it was -50.1% (active).

Turning to `O=C(Nc1ccc(F)cc1)c1cc2cc(Nc3nc(-c4ccccc4)nc4ccccc34)ccc2oc1=O`, the growth with HCT-15 colon is 112%; in the test on HT29 colon, 98.4%; in the test on SNB-75 CNS, 102%; in the test with SNB-19 CNS it was 109%; in the test with U251 CNS it was 97.4%; in the test with PC-3 prostate it was 99.4%. The growth is 105% in the test on SK-MEL-5 melanoma; 102% in the test with UACC-62 melanoma; 93.5% with LOX IMVI melanoma; 111% in the test on SK-MEL-28 melanoma; 104% in the test with SK-MEL-2 melanoma; 108% in the test with EKVX NSCLC. Further, the growth with SN12C renal is 104%; in the test on UO-31 renal, 83.4%; in the test with TK-10 renal, 97.3%; in the test with ACHN renal, 105%; with CAKI-1 renal, 101%; with A498 renal it was 102%. Also, the growth is 106% in the test on CCRF-CEM leukemia and 92.9% in the test on MOLT-4 leukemia.

In the case of `C=C(C)[C@@H]1CC[C@]2(C(=O)N3CCN(C)CC3)CC[C@]3(C)[C@H](CC[C@@H]4[C@@]5(C)CC(CCCNC(C)=O)(CCCNC(C)=O)[C@H](OC(C)=O)C(C)(C)[C@@H]5CC[C@]43C)[C@@H]12`, the growth with HCT-15 colon was 86.8%; with HT29 colon, 83%; with SNB-75 CNS, 89.2%; in the test on SNB-19 CNS, 99%; in the test with U251 CNS, 98.2%; with PC-3 prostate it was 74.9%. The growth was 91.5% in the test on SK-MEL-5 melanoma; 99.3% with UACC-62 melanoma; 97.8% in the test on LOX IMVI melanoma; 103% with SK-MEL-28 melanoma; 112% with SK-MEL-2 melanoma; 96.4% in the test with EKVX NSCLC. Besides, the growth was 96.5% with SN12C renal; 80.5% in the test with UO-31 renal; 109% with TK-10 renal; 101% in the test with ACHN renal; 79.3% with CAKI-1 renal; 109% in the test with A498 renal. For the same compound, the growth was 91.8% with CCRF-CEM leukemia and 85.7% in the test on MOLT-4 leukemia.

`Clc1ccc2c(c1)N(c1ncnc3ccc(-c4cnc5[nH]ccc5c4)cc13)CC2`: the growth in the test with HCT-15 colon is 14.4%; in the test on HT29 colon it was 3.75% (active); with SNB-75 CNS, 3.69% (active); in the test on SNB-19 CNS it was 38.3%; in the test on U251 CNS, 41.3%; in the test with PC-3 prostate, 28.2%. Besides, the growth was 32.7% in the test with SK-MEL-5 melanoma; 29.3% in the test on UACC-62 melanoma; 13.4% in the test with LOX IMVI melanoma; 36% in the test on SK-MEL-28 melanoma; 28.3% with SK-MEL-2 melanoma; 26.6% with EKVX NSCLC. The growth in the test with SN12C renal is 26.7%; in the test on UO-31 renal, 21%; in the test on TK-10 renal, 26.2%; in the test on ACHN renal, 28.4%; with CAKI-1 renal, 31.4%; in the test on A498 renal, 8.49% (active). Further, the growth in the test on CCRF-CEM leukemia was 21.1%; in the test with MOLT-4 leukemia it was -6.69% (active).

Regarding `CCCNNC(=O)/C=C/c1ccc(CNCCc2c(C)[nH]c3ccccc23)cc1`, the growth with HCT-15 colon is 42.8% [2.5 µM]; with HT29 colon, 5.78% [2.5 µM] (active); in the test on SNB-75 CNS, 56.9% [2.5 µM]; with SNB-19 CNS it was 28.6% [2.5 µM]; with U251 CNS, 8.11% [2.5 µM] (active); in the test on PC-3 prostate, 31.5% [2.5 µM]. For the same compound, the growth was -13.3% [2.5 µM] (active) in the test on SK-MEL-5 melanoma; -46% [2.5 µM] (active) in the test on UACC-62 melanoma; 0.891% [2.5 µM] (active) with LOX IMVI melanoma; 10.1% [2.5 µM] with SK-MEL-28 melanoma; 13.7% [2.5 µM] in the test on SK-MEL-2 melanoma; 50.4% [2.5 µM] in the test on EKVX NSCLC. Moreover, the growth was 26.3% [2.5 µM] in the test on SN12C renal; 13.8% [2.5 µM] with UO-31 renal; -16.2% [2.5 µM] (active) in the test on TK-10 renal; -15.4% [2.5 µM] (active) with ACHN renal; -4.92% [2.5 µM] (active) with CAKI-1 renal; -37.6% [2.5 µM] (active) in the test with A498 renal. Besides, the results for the growth in the test with CCRF-CEM leukemia and with MOLT-4 leukemia were 27.6% [2.5 µM] and 13.3% [2.5 µM], respectively.

With `Nc1nc2ccccc2c2c(=O)c3ccc(Cl)cc3sc12`, the growth was 101% with HCT-15 colon; 98% with HT29 colon; 96.3% in the test on SNB-75 CNS; 102% in the test on SNB-19 CNS; 84.8% with U251 CNS; 89.9% in the test on PC-3 prostate. Moreover, the growth in the test with SK-MEL-5 melanoma was 104%; in the test with UACC-62 melanoma, 92.5%; in the test on LOX IMVI melanoma, 98%; with SK-MEL-28 melanoma it was 110%; in the test on SK-MEL-2 melanoma, 106%; in the test with EKVX NSCLC, 89.2%. Also, the growth was 91.3% in the test with SN12C renal; 96.1% with UO-31 renal; 130% with TK-10 renal; 83.6% with ACHN renal; 89% in the test on CAKI-1 renal; 99.7% in the test with A498 renal. In addition, the growth in the test on CCRF-CEM leukemia was 94.5%; in the test on MOLT-4 leukemia it was 93.6%.

Consider `N#CC(Cc1cccc2ccccc12)c1cc2ccccc2[nH]1` (stereo not given), for which the growth in the test with HCT-15 colon is 88%; with HT29 colon, 95.7%; in the test on SNB-75 CNS, 88.3%; in the test with SNB-19 CNS, 98.2%; in the test with U251 CNS, 92.3%; in the test with PC-3 prostate it was 74.8%. Moreover, the growth in the test with SK-MEL-5 melanoma is 95.6%; in the test on UACC-62 melanoma it was 70%; with LOX IMVI melanoma it was 90.9%; in the test on SK-MEL-28 melanoma, 102%; with SK-MEL-2 melanoma, 113%; with EKVX NSCLC, 94.1%. For the same compound, the growth with SN12C renal was 90.2%; with UO-31 renal it was 51.9%; with TK-10 renal, 108%; in the test with ACHN renal, 95.2%; in the test with CAKI-1 renal it was 73.7%; in the test on A498 renal, 112%. The growth in the test with CCRF-CEM leukemia is -47% (active); in the test with MOLT-4 leukemia it was 78.2%.

These data come from PubChem BioAssay (NCI).
